Rows were chosen to be rich in hits. Some 1.2% of all compounds tested hit in one or more screens of this group.
pAkt inh: inhibitors of Akt phosphorylation; Neuro2A IGF-stimulated pAkt S473 HTRF, 20 min; stronger effect = lower value; activity change, % for hits at 50 µM; 360,000 tested, 0.32% active; AID 651550; in the data active means activity change below about -80%; inconclusive means mostly about -51% to -80%; further: on the % scale 0 is the no-effect control and ±100 the full control effect
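Single-point screen (50 µM final compound) in Neuro2A cells stimulated 20 min with 6 nM IGF at 37 deg C. After lysis, Ser473-phosphorylated Akt read by HTRF (ex 330 nm, em 615/665 nm) as the 665/615 ratio.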
gsp agonist: gsp mutant agonism; gsp mutant cells, cAMP HTRF, 30 min; Potency, µM (top dose mostly 76.9 µM), for the others: at the top dose activation (cAMP increase), hits mostly activators; 340,000 tested, 0.13% active; active means well fitted activation curve with a large enough effect; inconclusive means small, poorly fitted or top-dose-only effect, or another doubt; inactive means no such curve, though single readings can be large or run the other way; cell line not stated here;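 further: phosphodiesterase inhibitor Ro 20-1724 added with compounds to block cAMP breakdown; potency means the concentration at half of the fitted maximal effect; nearly all actives have a fitted effect of over 60% in size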
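Cells in DMEM/10% FBS with G418 were pretreated with compounds in DMSO plus […] (300 uM stock) for 30 min at 37C. cAMP was measured by HTRF (cAMP-d2 plus anti-cAMP antibody-K) after 30 min at room temperature.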
RXFP1 ag: agonists of human relaxin receptor RXFP1. 370,000 tested, 0.3% active. HEK293T-RXFP1 cAMP TR-FRET, 30 min; response scale: percent of porcine relaxin response, buffer zero. Potency, µM (highest dose often 57.5 µM), inactives show top-dose activation, actives largely listed as activators. Q9HBX9; active means well fitted activation curve with a large enough effect; inconclusive means small, poorly fitted or top-dose-only effect; further: potency means the concentration at half of the fitted maximal effect; on the % scale 0 is the no-effect control and ±100 the full control effect; nearly all actives have a fitted effect of over 60% in size
Target sequence (Q9HBX9 whole entry, looked up): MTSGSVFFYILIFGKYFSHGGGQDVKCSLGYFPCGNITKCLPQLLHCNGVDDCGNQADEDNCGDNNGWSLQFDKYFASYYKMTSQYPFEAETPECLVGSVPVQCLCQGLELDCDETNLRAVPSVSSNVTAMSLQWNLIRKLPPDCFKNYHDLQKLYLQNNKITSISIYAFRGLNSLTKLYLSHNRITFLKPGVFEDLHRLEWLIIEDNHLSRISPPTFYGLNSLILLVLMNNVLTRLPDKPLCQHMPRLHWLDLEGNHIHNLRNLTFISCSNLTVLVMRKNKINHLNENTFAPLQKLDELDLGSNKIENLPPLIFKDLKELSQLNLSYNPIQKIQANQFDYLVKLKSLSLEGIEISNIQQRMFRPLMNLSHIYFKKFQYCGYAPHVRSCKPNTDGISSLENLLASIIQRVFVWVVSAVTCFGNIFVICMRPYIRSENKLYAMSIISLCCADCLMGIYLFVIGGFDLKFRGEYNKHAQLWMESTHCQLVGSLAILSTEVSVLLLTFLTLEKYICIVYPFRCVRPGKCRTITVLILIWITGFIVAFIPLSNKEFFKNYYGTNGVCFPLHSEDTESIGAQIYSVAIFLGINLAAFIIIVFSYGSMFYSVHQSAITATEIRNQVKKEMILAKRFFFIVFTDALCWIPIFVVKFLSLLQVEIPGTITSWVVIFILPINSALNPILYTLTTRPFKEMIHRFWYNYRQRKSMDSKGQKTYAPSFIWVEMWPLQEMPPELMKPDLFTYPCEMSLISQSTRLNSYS
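HEK293T cells stably expressing RXFP1 were pretreated with the PDE4 inhibitor Ro 20174, exposed to compounds for 30 min at 37C, lysed, and cAMP was read by TR-FRET. Data normalized to buffer (basal) and 29 nM porcine relaxin (100%).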
gsp antag: gsp mutant antagonism; AID 624288; 340,000 tested, 0.4% active; gsp-mutant cells, cAMP HTRF, 30 min; Potency, µM (titrated, usually from 76.9 µM), for the others: top-dose activity change, negative = inhibition, most hits filed as inhibitors; calls by dose curve; cell line not stated here;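 further: intracellular cAMP measured with PDE inhibitor Ro 20-1724 present during compound exposure; potency means the concentration at half of the fitted maximal effect; on the % scale 0 is the no-effect control and ±100 the full control effect; nearly all actives have a fitted effect of over 65% in size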
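G418-selected cells were plated in DMEM/10% FBS for 16-24 h at 37C, then treated with compounds plus the PDE inhibitor […] (300 uM solution added) for 30 min at 37C. Intracellular cAMP was measured by HTRF after 30 min lysis at room temperature.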
RXFP1 antagonist: antagonists of human relaxin receptor RXFP1; Q9HBX9; HEK293-RXFP1, relaxin-stimulated cAMP HTRF, 30 min; stronger effect = lower value; activity change, negative = inhibition, % at 57.5 µM; 350,000 tested, 0.59% active;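 active means activity change of -60% or lower, but not beyond a set lower limit; inconclusive means change between -60% and -40%, or beyond the set limit; inactive means change above -40%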; further: on the % scale 0 is the no-effect control and ±100 the full control effect
* = called active by the depositor; i = inactive; ? = inconclusive; / = no result given; [ ] = remark or other dose.

SMILES	pAkt inh	gsp agonist	RXFP1 ag	gsp antag	RXFP1 antagonist
O=C(c1ccc2c(c1)N(Cc1ccccc1Cl)C(=O)c1ccccc1S2)N1CCCC1	/	/	-4%	/	-68*
O=C(O)c1ccccc1NS(=O)(=O)c1ccc(NN=Cc2cccc(Cl)c2)c([N+](=O)[O-])c1	i	-36%	/	-6%	-68*
COC(=O)c1c(NC(=O)C(C)(C)C)sc2c1CCN(Cc1ccccc1)C2	i	-1%	3%	-4%	-68*
CCOC(=O)c1ccc(N2C(=O)c3n[nH]c(-c4ccco4)c3C2c2ccc(OCC)cc2)cc1 (centres undefined)	/	/	0%	/	-31
Cc1oc2c(c(C)cc3oc(=O)c(CC(=O)NCCc4ccccc4F)c(C)c32)c1C	/	/	-1%	/	7
O=c1cc(-c2ccccc2Cl)oc2ccc([N+](=O)[O-])c(O)c12	i	-17%	0%	5%	/
O=C(CSc1nnc(CNC(=O)c2c(F)cccc2Cl)o1)Nc1ccc2c(c1)OCCO2	i	1%	2%	10%	1
COc1ccc(Cc2nnc(Nc3ccc(C)cc3C)[nH]c2=O)cc1	-122%*	3%	0%	-17%	-7
CC(Oc1ccc2c3c(c(=O)oc2c1)CCC3)C(=O)NCC1CCC(C(=O)O)CC1 (centres undefined)	i	/	3%	32µM*	/
COc1ccc(CC(=O)Nc2cccc(-c3nnc(-c4ccccc4)o3)c2)cc1OC	i	-3%	3%	?	-31
CC(C)c1ccc(C(=O)Nc2ccc(-c3nc4ccccc4s3)c(Cl)c2)cc1	/	/	11%	/	-4
CSCC[C@H](NC(=O)COc1ccc(Cl)cc1)c1nc2ccccc2[nH]1	i	4%[15.4 µM]	0%	7.9µM*	1
COc1ccc(OCCNC(=O)C(Cc2c[nH]c3ccccc23)NC(C)=O)cc1 (centres undefined)	i	10µM*	-3%	4%	7
Cc1cc(Br)c2c(c1)/C(=C/C(=O)c1cccs1)C(=O)N2	i	34%[15.4 µM]	4%	-27%	/
COc1ccc(CNS(=O)(=O)c2cc(Br)cc3c2N(C(C)=O)C(C)C3)cc1 (centres undefined)	i	-4%[15.4 µM]	-2%	0%	-8
NS(=O)(=O)c1ccc(NC(=O)CSc2ncnc3ccccc23)cc1	i	?	?	-1%	-6
CCn1ncc(C(=O)Nc2ccc(S(=O)(=O)N3CCCC3)cc2)c1C	-123%*	-44%	1%	-5%	-25
O=C(CCNC(=O)N1CC(=O)Nc2ccccc21)Nc1ccc(Cl)cc1	i	7%	4%	-5%	3
CCCCCCOC(=O)CCc1c(C)nc(N)[nH]c1=O	i	2%	3%	13%	-7
CCN(CC)c1ccc(NC(=O)c2c(C)nn(-c3ccc(F)cc3)c2-n2cccc2)c(C)c1	/	/	1%	/	/
Cc1nc2ccc(S(=O)(=O)CCC(=O)Nc3ccc(C(C)C)cc3)cc2s1	/	/	1%	/	-11
S=c1nc[nH]c2c1[nH]c1ccc(Cl)cc12	i	?	3.2µM*	10%	-36
O=C(CCSCc1cnn(-c2ccccc2)c1-n1cccc1)NCc1ccccc1F	/	/	-1%	/	-36
CCCCC(=O)NC(c1ccc([N+](=O)[O-])cc1)c1c(O)ccc2ccccc12 (centres undefined)	i	3%[15.4 µM]	0%	?	-62*
CCCCn1c(C(C)NC(=O)c2cccs2)nc2ccccc21 (centres undefined)	-103%*	-46%	1%	10%	-7
SMILES	pAkt inh	gsp agonist	RXFP1 ag	gsp antag	RXFP1 antagonist
CC(C)CC(=O)NC(=S)Nc1ccccc1F	i	-18%	1%	11%	-11
COc1ccc2oc(=O)c(-c3csc(-c4ccc(Br)cc4)n3)cc2c1	/	/	10%	/	3
Cc1cc(CCCOc2c(C)cc(-c3noc(C(F)(F)F)n3)cc2C)on1	/	/	/	/	-29
COc1ccc(/C=N/Nc2nc(-c3cccc(S(=O)(=O)N4CCCC4)c3)cs2)cc1OC	i	-50%	1%	12%	-4
CCOc1ccc(CNC(=O)Cn2nc(C)c3sc4ccccc4c3c2=O)cc1	/	/	6%	/	-9
COc1ccc(-n2nc(C(=O)N3CCN(c4cccc(C)c4C)CC3)c3c4ccccc4n(C)c3c2=O)cc1Cl	/	/	11%	/	-3
Cc1cc(C)n(-c2nc(NCCN(C)C)c3c4c(sc3n2)COC(C)(C)C4)n1	i	2%	-4%	16%	-72*
